# Test results published in PubChem BioAssay AID488821 (National Center for Advancing Translational Sciences (NCATS), 2010).
# Results filed as inconclusive are left out. Where a call stands in place of a potency, no number is given. Active and inactive are the calls of the source. The call rests on the fitted dose curve; in most records, active means well fitted inhibition curve with a large enough effect; inconclusive means small, poorly fitted or top-dose-only effect, or effect the other way; inactive means flat fitted curve, though single readings scatter.
# Assay: Counterscreen Assay for Enhancers of SMN2 Splice Variant Expression: Modulation of SMN1 Expression for Further Probe SAR
# Conditions: HEK293 SMN1-luciferase reporter, luminescence, 30-36 h; series mostly up to 46.1 µM
# Text: NIH Chemical Genomics Center [NCGC] NIH Molecular Libraries Probe Production centers Network [MLPCN] MLPCN Grant: R03 MH084179-01 Assay Submitter (PI): Elliot Androphy NCGC Assay Overview: Spinal muscular atrophy (SMA) is caused by insufficient levels of the survival motor neuron protein SMN. The SMN locus on chromosome 5q13 contains two inverted copies of SMN called SMN1 and SMN2 which are 99% identical at the amino acid level. SMN1 is a fully functional protein and SMN2 skips exon 7 90% of the time. Skipping of exon 7 produces non-functional protein product. 10% of the SMN2 protein includes exon 7 and is fully functional. In the SMA disease state, mutations in the SMN1 locus are the cause of the disease state. Because only 10% of SMN2 is of the fully functional form, it is not sufficient to overcome the deficiency produced by the loss of the SMN1 product. A therapy that either increases the amount of SMN2 product made increases the inclusion of exon 7 has been proposed for the treatment of SMA. We have designed an assay to identify small molecules that can increase the amount of functional SMN2 product by appending a luciferase reporter gene after the native SMN2 gene, such that inclusion of exon 7 in the expressed product places the luciferase sequence in frame, thus generating functional luciferase enzyme. As a counterscreen for nonspecific modulators of expression, we have run compounds through a similar assay that measures expression of an SMN1-luciferase chimera.
# NCGC Assay Protocol Summary: This screen utilizes a luciferase reporter gene assay, combining the promoter with the major portion of the native SMN1 cDNA (exons 1 -7, intron 8 , exon 8 fused to luciferase) stably expressed in HEK293 cells. Compounds that increase luciferase signal presumably enhance expression of the functional SMN1 splice variant. Passaging media contained DMEM w/ glutamax (+phenol red) 10% FCS, 1x pen/strep, 200 ug/ml hygro, 1x sodium pyruvate. Assay media contained DMEM w/ glutamax (-phenol red) 10% FCS, 1x pen strep, 1x pyruvate Sequence, Parameter, Value, Description (1) Cells, 5 uL, 2000 cells/well, 1536 TC treated White solid bottom plate (2) Time, 10-12 hours, 37C 5% CO2 (3) Compound, 23 nl, MLSMR Library (4) Control Compound, 23 nL, Sodium butyrate st 4.5mM (final) conc (5) Time, 30-36 hours, 37C 5% CO2 (6) Reagent, 3 ul, One Glo (TM) from Promega (7) Time, 5-15 minutes, Room temp (8) Detector, Viewlux: luminescent read, 60 second integration, high speed 2x binning Keywords: Spinal muscular atrophy, SMA, SMN2, high throughput screening, MLSMR, MLPCN, NIH Roadmap, qHTS and NCGC
row,SMILES,Potency
1,NC(=O)C1CCN(c2ncc(-c3ccc4c(c3)OCO4)s2)CC1,0.972 µM (active)
2,NC(=O)C1CCN(c2nc(-c3ccccc3Cl)cs2)CC1,inactive
3,NC(=O)C1CCN(c2nc(-c3cccc4ccccc34)cs2)CC1,inactive
4,COc1ccc(-c2cnc(N3CCC(C(N)=O)CC3)s2)cc1OC,inactive
5,CNC(=O)C1CCN(c2nc(-c3ccc(Br)cc3)cs2)CC1,inactive
6,NC(=O)C1CCN(c2ncc(-c3ccc4c(c3)OCCO4)s2)CC1,1.22 µM (active)
7,CC(=O)Nc1ccc(-c2csc(N3CCC(C(N)=O)CC3)n2)cc1,inactive
8,Cc1ccc(-c2ccnc(N3CCC(C(N)=O)CC3)n2)cc1,7.72 µM (active)
9,NC(=O)C1CCN(c2ncc(-c3ccc(Cl)cc3)s2)CC1,9.72 µM (active)
10,CN(C)c1cccc(-c2ncc(F)c(N3CCC(C(N)=O)CC3)n2)c1,inactive
11,c1c[nH]c(C2CCN(c3ncc(-c4ccc5c(c4)OCCCO5)s3)CC2)n1,9.72 µM (active)
12,CCOC(=O)C1CCN(c2ncc(-c3ccc4c(c3)OCCCO4)s2)CC1,0.387 µM (active)
13,NC1CCN(c2nc(-c3ccc(Br)cc3)cs2)CC1,19.4 µM (active)
14,NC(=O)C1CCN(c2nc(-c3ccccc3)cs2)CC1,inactive
15,NC(=O)C1CCN(c2nc(-c3cccc([N+](=O)[O-])c3)cs2)CC1,inactive
16,NC(=O)C1CCN(c2nc(-c3ccc4c(c3)CCO4)cs2)CC1,inactive
17,CS(=O)(=O)c1ccc(-c2csc(N3CCC(C(N)=O)CC3)n2)cc1,inactive
18,NC(=O)C1CCN(c2ncc(-c3ccc4c(c3)OC(F)(F)O4)s2)CC1,15.4 µM (active)
19,NC(=O)C1CCN(c2nnc(-c3ccc(Br)cc3)s2)CC1,12.2 µM (active)
20,O=C(C1CCN(c2nc(-c3ccc(Br)cc3)cs2)CC1)N1CCNCC1,inactive

row,SMILES,Potency
1,Brc1ccc(-c2csc(N3CCC(c4nn[nH]n4)CC3)n2)cc1,inactive
2,NC(=O)C1CCN(c2ncc(-c3cccc(N4CCCCC4)c3)s2)CC1,inactive
3,NC(=O)C1CCN(c2ncc(-c3cccc(N4CCCC4)c3)s2)CC1,12.2 µM (active)
4,NC(=O)C1CCN(c2nc(-c3ccc([N+](=O)[O-])cc3)cs2)CC1,inactive
5,Brc1ccc(-c2csc(N3CCNCC3)n2)cc1,30.7 µM (active)
6,NC(=O)C1CCN(c2nc(-c3ccc(Oc4ccccc4)cc3)cs2)CC1,inactive
7,Cc1cccc(-c2csc(N3CCC(C(N)=O)CC3)n2)c1,inactive
8,CN(C)c1cccc(-c2cc(N3CCC(C(N)=O)CC3)ncn2)c1,inactive
9,CC(=O)C1CCN(c2ncc(-c3cccc(N(C)C)c3)s2)CC1,12.2 µM (active)
10,CC(C)COc1ccc(-c2csc(N3CCC(C(N)=O)CC3)n2)cc1,inactive
11,Cc1ccc(-c2cnc(N3CCC(C(N)=O)CC3)s2)cc1,2.44 µM (active)
12,N#Cc1ccccc1-c1csc(N2CCC(C(N)=O)CC2)n1,inactive
13,N#Cc1ccc(-c2csc(N3CCC(C(N)=O)CC3)n2)cc1,inactive
14,O=C(NCCc1ccccc1)C1CCN(c2nc(-c3ccc(Br)cc3)cs2)CC1,inactive
15,NC(=O)C1CCN(c2nc(-c3ccc(OC(F)(F)F)cc3)cs2)CC1,inactive
16,O=C(Nc1ccccc1)C1CCN(c2nc(-c3ccc(Br)cc3)cs2)CC1,inactive
17,O=C(O)C1CCN(c2ncc(-c3ccc4c(c3)OCCCO4)s2)CC1,0.244 µM (active)
18,NC(=O)C1CCN(c2nc(-c3ccc(N)cc3)cs2)CC1,inactive
19,CCOc1ccc(-c2csc(N3CCC(C(N)=O)CC3)n2)cc1,inactive
20,CC(=O)N1CCN(c2nc(-c3ccc(Br)cc3)cs2)CC1,15.4 µM (active)
